Measured values: ChEMBL document CHEMBL1157539, “Thousands of chemical starting points for antimalarial lead identification” (Nature, 2010)

Key:
Type in all cases: functional
Plasmodium falciparum [1] = experiment: GSK_TCMDC: Inhibition of Plasmodium falciparum 3D7 in whole red blood cells, using parasite LDH activity as an index of growth. Test compounds present at 2uM
Plasmodium falciparum [2] = experiment: GSK_TCMDC: Inhibition of Plasmodium falciparum Dd2 in whole red blood cells, using parasite LDH activity as an index of growth. Test compounds present at 2uM
HepG2 = experiment: GSK_TCMDC: Percent inhibition of human HepG2 cell line. Test compounds present at 10uM.

Row | SMILES | Inhibition (Plasmodium falciparum [1]) | Inhibition (Plasmodium falciparum [2]) | Inhibition (HepG2)
1 | O=C(Nc1ccc(N2CCC(Nc3ccccn3)CC2)cc1)c1cnc(Cl)c(Cl)c1.O=C(O)C(F)(F)F | 83% | 1% | 46%
2 | C[C@@H](C(N)=O)N1CCCCC1c1ccc(OCc2cccc(F)c2)cc1 (some centres not stated) | 84% | 96% | 79%
3 | COc1ccccc1CCC(C)(C)NC(=O)CC(CCc1ccccc1)Nc1ccc(C#N)c2ccccc12 (configuration not stated) | 94% | 65% | 6%
4 | O=c1cc(NCCCCNCc2cccc(Cl)c2)[nH]c2ccccc12 | 98% | 41% | 2%
5 | Cl.O=C(Nc1ccc(NC2=NCCN2)cc1)Nc1ccc(NC2=NCCN2)cc1 | 88% | 72% | 0%
6 | COc1ccc2ccccc2c1CCCCN1CCN(CC(c2ccc(F)cc2)N2CCN(C3CCCC3)CC2)CC1.O=C(O)C(F)(F)F (configuration not stated) | 88% | 51% | 88%
7 | O=C(Nc1ccc(Cl)c(C(F)(F)F)c1)N[C@H]1CCN(CCCCCNC(=O)C2CC2c2ccc(Cl)c(Cl)c2)C1 (some centres not stated) | 94% | 0% | 39%
8 | Cc1ccc2c(c1)nc(N)n2C[C@H](O)c1ccccc1 | 100% | 74% | 0%
9 | CCOC(=O)c1nc(-c2cc(Cl)nc(Cl)c2)[nH]c1NC(=S)NCc1ccc(NS(C)(=O)=O)cc1 | 100% | 98% | 0%
10 | CCc1ccc(S(=O)(=O)Nc2ccc(CCN3CCC(N4CCCCC4)CC3)cc2)cc1 | 100% | 13% | 35%
11 | O=C(O)C(F)(F)F.O=S(=O)(NC1CCN(c2ccnc3cc(Cl)ccc23)C1)c1cccc(F)c1 (configuration not stated) | 98% | 88% | 19%
12 | Cl.Nc1ncc(Cc2cc(Cl)c(N)c3ncccc23)c(N)n1 | 89% | 95% | 5%
13 | O=C(Nc1cccc(F)c1)NC1CCN(c2ccnc3cc(Cl)ccc23)C1.O=C(O)C(F)(F)F (configuration not stated) | 100% | 64% | 13%
14 | CN1CCN(CC(=O)Nc2cccc(-c3cccc(-c4nc5cc(F)ccc5[nH]4)c3)c2)CC1 | 100% | 98% | 16%
15 | O=C1CC(C(=O)O)CC(=O)N1 | 94% | 88% | 0%
16 | CC(C)(C)OC(=O)N1CCN(c2ccccc2NC(=O)c2cccc(C(F)(F)F)c2Oc2ccc(F)cc2)CC1 | 100% | 9% | 3%
17 | Clc1cc(Cl)cc(Nc2ccnc(Nc3cc(Cl)cc(Cl)c3)n2)c1 | 99% | 73% | 11%
18 | CCOC(=O)CCCc1cc(NC2CCN(C)CC2)nc(Nc2ccc(C)cc2)n1 | 90% | 12% | 35%
19 | COc1cc2nc(NCCN3CCOCC3)n3nc(-c4ccccc4)nc3c2cc1OC | 96% | 98% | 15%
20 | Cc1nc(N/C=C/c2ccc(O)cc2)cc(N2CCCC2)n1 | 93% | 54% | 0%
21 | CC(C)NCc1cc(Nc2ccnc3cc(Cl)ccc23)ccc1O.Cl | 100% | 100% | 27%
22 | COc1ccc(NC(=O)/C=C/c2cc(Br)ccc2F)cc1OCCN(C(C)C)C(C)C.O=C(O)C(F)(F)F | 100% | 14% | 22%
23 | Cn1nccc1C(=O)NCCNCc1ccc(-c2ccc(-c3nc4cc(C(F)(F)F)ccc4[nH]3)s2)cc1.O=C(O)C(F)(F)F | 100% | 99% | 48%
24 | CC(C)N1CCC(Oc2ccc(CN3CCN(C(c4ccccc4)c4ccc(Cl)cc4)CC3)cc2)CC1.Cl (configuration not stated) | 97% | 46% | 44%
25 | Cc1ccccc1N1CCN(c2ccc(C(=O)Nc3ccccc3)cn2)CC1.O=C(O)C(F)(F)F | 95% | 69% | 44%
26 | O=C(O)C(F)(F)F.c1cc(CNCCN2CCNCC2)cc(-c2ccc(-c3nc4ccccc4[nH]3)cc2)c1 | 98% | 11% | 3%
27 | COc1ccc2nccc([C@@H](O)CN3CCC(NC(=O)C(=Cc4ccc(C#N)cc4)c4ccc(-c5ccccc5)cc4)CC3)c2c1 | 100% | 84% | 5%
28 | COCCN1CCN(Cc2ccc(-c3ccc(-c4nc5cc(F)ccc5[nH]4)cc3)cc2)CC1.O=C(O)C(F)(F)F | 100% | 99% | 25%
29 | Cc1cccc2nc(-c3ccc(-c4cccc(CNC(C)C)c4)s3)[nH]c12.O=C(O)C(F)(F)F | 100% | 97% | 12%
